Results as given in paper PMC7819943, “Rice protein-binding microarrays: a tool to detect cis-acting elements near promoter regions in rice”.
Whole data set: some 68,000 sequences, median “fluorescence intensity (a.u.)” near 9,100, cut for the highest 2% near 16,000. The full list was thinned out, with the highest values kept by preference.

target: OsWRKY34 (Oryza sativa, UniProt Q0JBA9 1-250); assay: protein-binding microarray (RPBM); PBS, 2% BSA, 51.3 ng/ul salmon testes DNA, 50 uM zinc acetate, 200 nM TF, 25 C, 1 h; high values mean tight binding; details: protein: recombinant; tags: N-terminal polyhistidine and DsRed monomer fusion (pET32a); label: CyDye5-dUTP incorporated in the synthesized complementary strand; 3' TTTTT single-stranded linker to array surface; dsDNA, one strand shown
Sequence (Q0JBA9 entry or part of it): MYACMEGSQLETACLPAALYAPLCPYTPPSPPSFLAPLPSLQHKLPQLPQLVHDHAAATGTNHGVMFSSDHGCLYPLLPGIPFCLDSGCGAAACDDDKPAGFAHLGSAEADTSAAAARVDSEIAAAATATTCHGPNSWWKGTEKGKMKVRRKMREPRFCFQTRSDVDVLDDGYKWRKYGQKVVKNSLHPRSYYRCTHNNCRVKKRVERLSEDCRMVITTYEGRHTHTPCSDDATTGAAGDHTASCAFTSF
How it was run: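 In PBS with 2% BSA, salmon testes DNA and 50 µM zinc acetate, 200 nM protein was incubated on a custom Agilent array at 25 °C for 1 h and then washed off. The array had been made double-stranded by primer extension with Cy5-dUTP and blocked with 2% BSA. The proteins were transcription factors fused N-terminally to polyhistidine and DsRed, expressed in E. coli BL21-CodonPlus and purified on Ni–NTA. The binding signal is per-feature fluorescence intensity (arbitrary units) from an Axon 4000B scanner.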

| Sequence | binding signal |
| --- | --- |
| GCAGTTTAACTTTGACCAAAGTCAAAATATTTTATAATTTCGGAGTCACCTAGTGCAG | 8930 fluorescence intensity (a.u.) |
| CACCGCCGAACGCACGATTTCTTCCCGACGCTGTCACTTGCGGAGTCACCTAGTGCAG | 8190 fluorescence intensity (a.u.) |
| GACTATGCGCGCTATATAAAGGATCACATTATCTCATACTCGGAGTCACCTAGTGCAG | 8930 fluorescence intensity (a.u.) |
| CATCTTCGTCCTTTAAATTTGTTTTATTTTAAATCCTCTACGGAGTCACCTAGTGCAG | 8400 fluorescence intensity (a.u.) |
| TTTTTTTTTTTTGTTGGGCTTGTGACTTGTGGGGTGTGCACGGAGTCACCTAGTGCAG | 11600 fluorescence intensity (a.u.) |
| CTCTAACAGTCTGCTATTATATCTGCTCTCATGCGTCATCCGGAGTCACCTAGTGCAG | 11100 fluorescence intensity (a.u.) |
| GGTTGAGGCTGTTTTCCGATCGTTCCGACCGTTTTCATCCCGGAGTCACCTAGTGCAG | 8700 fluorescence intensity (a.u.) |
| TTCGTATTTGTTTCCGTATCCGGATTATTCATATTCGTTTCGGAGTCACCTAGTGCAG | 8050 fluorescence intensity (a.u.) |
| CTACACTGTCTTGCTCGCTCATTGTCTCTCTCTGCATTTGCGGAGTCACCTAGTGCAG | 8580 fluorescence intensity (a.u.) |
| TCGTAGGGTGCGGGGTGGCTGCCTGTCTCCTTCGCCTCGCCGGAGTCACCTAGTGCAG | 9680 fluorescence intensity (a.u.) |
| AGGTGGAGGTGGGGAGGATGCGGGAGAGGGAGGTGATGATCGGAGTCACCTAGTGCAG | 14000 fluorescence intensity (a.u.) |
| TGACAATGGTGTTGCATCTCCAAAGCTGCAGAAACAAACACGGAGTCACCTAGTGCAG | 48300 fluorescence intensity (a.u.) |
| CAGGCATGTCCAGTATAGGTGTTATTATATTTTATTATTACGGAGTCACCTAGTGCAG | 8910 fluorescence intensity (a.u.) |
| TCCGTATTTTAATTAACGACGTCGTTGACTTTTTAACCACCGGAGTCACCTAGTGCAG | 24200 fluorescence intensity (a.u.) |
| TGTCTTTATTAAGTGCAAATGTATTTGGATTCCAACCCTTCGGAGTCACCTAGTGCAG | 8180 fluorescence intensity (a.u.) |
| GATAGTGTCCCACGCATGCGTCCACGAGTCCTCGACGCAACGGAGTCACCTAGTGCAG | 9120 fluorescence intensity (a.u.) |
| CCCACCAGGCCACCAAACTCTCTCGGGCCGAAACGGTCAACGGAGTCACCTAGTGCAG | 8380 fluorescence intensity (a.u.) |
| GGCTGCCTGTGCATGGGAGGCGATGTGAGGGTGGGCAGGGCGGAGTCACCTAGTGCAG | 9440 fluorescence intensity (a.u.) |
| ACTTTTTTAAATATGTTTGACCGTTCGTTTTATTCAAAAACGGAGTCACCTAGTGCAG | 8320 fluorescence intensity (a.u.) |
| CACACGCTACCCCGACTCGTCGCCTTCGCCTTGCTCGTCTCGGAGTCACCTAGTGCAG | 18000 fluorescence intensity (a.u.) |
| CCTAAATGTTTGACTCCGTTGACTTTTTTAAACATGTCTGCGGAGTCACCTAGTGCAG | 26100 fluorescence intensity (a.u.) |
| AACATAACTGTCTTCTTCCATTTGTATGTCATGTTTCTGTCGGAGTCACCTAGTGCAG | 10700 fluorescence intensity (a.u.) |
| TGTGTTTGAGGGGTGTGTATGTGTTGTGTTGTAGGTCAACCGGAGTCACCTAGTGCAG | 9510 fluorescence intensity (a.u.) |
